The full list was thinned out, with hits kept by preference.
Tgondii IFNg – T. gondii growth inhibition under IFN-gamma | Toxoplasma gondii growth in IFN-gamma-treated host cells; stronger effect = lower value | activity change, negative = inhibition, % (concentration not given with the values) | actives 3.8% (n = 69,000); in the data active means activity change below about -70%, passing the limit was not always enough;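 further: host cells are HeLa cells infected with Toxoplasma gondii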
* hit, by the source's call; i = inactive; ! = a repeat was not active.

SMILES | Tgondii IFNg
CC(C)(C)c1cc(N/C=C/c2nnnn2-c2ccc(Br)cc2)no1 | -45.5
CC1CCN(c2ncnc3c2cnn3CC(=O)Nc2ccccc2C(F)(F)F)CC1 | -81.1*
COCCC(=O)c1cc(-c2cnc(NCc3ccccc3)nc2)cn1C | 2.2
Cc1nc(C2CCCN(S(=O)(=O)N(C)C)C2)ncc1C(=O)NCc1ccc(F)cc1 (centres undefined) | -6.5
CC(C)NC(=O)CC1CC2(CCN(Cc3ccccn3)CC2)c2ccccc21 (centres undefined) | 4.9
C=CCN1C(=O)CCCC12CCN(C(=O)c1ccc(F)cc1)CC2 | -9.1
C[C@@H]1CN([C@H](C)CO)S(=O)(=O)c2ccc(-c3ccc(F)cc3)cc2O[C@H]1CN(C)Cc1ccccc1C(=O)O | 31.6
CN(C)CCOCc1cncc2c1CCN(c1ccccn1)C2 | 1.0
CC(=O)Nc1ccc(NC(=O)c2nc(-c3ccc(C)cc3)n3c2CCCCC3)cn1 | -98.7*
O=c1[nH]c2ccccc2c(O)c1-c1nc(-c2ccc(Br)cc2)no1 | 26.5
N#Cc1cccc(NC2COC3(CCN(C(=O)NC4CC4)C3)C2)n1 (centres undefined) | -35.6
CCN1CCC2(CC1)OC(=O)C(C)=C2C(=O)N1CCN(c2ccc(OC)cc2)CC1 | -25.5
CCN(CC)c1ncnc2c1cnn2CC(=O)NCCOC | -16.2
Cn1ccnc1-c1ccc(N2CCN(C/C=C/c3ccccc3)CC2)nn1 | 12.8
CNCCC(Oc1ccc(C(F)(F)F)cc1)c1ccccc1 (centres undefined) | -86.5*!
CC(=O)O[C@@H]1CC2C(C)(C)[C@H](O)CC[C@]2(C)C2CC[C@@]3(C)[C@H](c4ccoc4)OC(=O)C4OC43[C@@]21C (some centres undefined) | -71.2*
Oc1ccc(Cl)c2cccnc12 | 12.2
COc1cccc(CNC(=O)c2c(O)c3ccccc3n(-c3ccccc3)c2=O)c1 | -5.0
CC(=O)N1CCC2(C(=O)Nc3cccc(C(N)=O)c3)CC2C1 (centres undefined) | 6.2
COc1ccc(OC)c(S(=O)(=O)NCCc2sc(-c3cccc(F)c3)nc2C)c1 | 82.7
Cc1ccc(C(=O)NC(C)c2ccc3c(c2)OCCO3)cc1N1CCCC1 (centres undefined) | 3.1
Nc1nc(=S)c2[nH]cnc2[nH]1 | -86.7*
CCOc1ncccc1-c1cc(CC)nc(N(C)C)n1 | 6.0
Cc1ccc(S(=O)(=O)Nc2ccc3c(c2)C(=O)N([C@H](C)CO)C[C@@H](C)[C@@H](CN(C)S(=O)(=O)c2cccs2)OCCCC[C@H](C)O3)cc1 | -116.7*
CC(C)(C)CC(C)(C)c1ccc(O)c(-n2nc3ccccc3n2)c1 | -4.5
SMILES | Tgondii IFNg
Cc1cc(NC(=O)N2CCC3(CC2)Nc2ccccc2-n2cccc23)ccc1Br | -116.4*
CSc1cc(-c2ccc(Cl)cc2)[nH]c(=O)c1C#N | 56.1
Cc1ccc(-c2coc(-c3ccc(NC(=O)COc4ccccc4C)cc3)n2)c(C)c1 | -2.1
Cc1cc(NC(=O)CC2CCCCC2)n(-c2ncnc3c2cnn3-c2ccc(F)cc2)n1 | -1.6
CCSc1nnc(CCNC(=O)N2CCCCC2)n1C | 28.2
Nc1ncnc2c1c(-c1cccc(OCc3ccccc3)c1)cn2C1CC(CN2CCC2)C1 (centres undefined) | -85.4*
Cc1ccc(CN2CCC3(CC2)CC(Oc2ccccc2)CO3)s1 (centres undefined) | -41.1
CC(C)(O)C#Cc1ccc(C(=O)Nc2cnc3n2CCCC3)o1 | 8.0
CCOc1ccc(-c2nc3c(s2)CN(C(=O)Nc2ccc(C)cc2)CC3)cc1 | -66.1
CCO[C@H]1CNC[C@@H]1NC(=O)c1cc(CN2CCCC2)c(CC)o1 | -10.5
COc1ccccc1NC(=O)Cn1c(=O)cc(C(=O)N2CCCCC2)c2ccccc21 | 10.4
Cc1cccc(NC(=O)CN2C(=O)CCc3cc(S(=O)(=O)N4CCCCC4)ccc32)c1 | 0.9
CCOC(=O)c1ccc(N2CCCCC2)c(NS(=O)(=O)c2ccc(C)cc2)c1 | -99.9*
CCc1nc(OCC(=O)Nc2ccc(C(C)C)cc2)c2ccccc2n1 | 5.0
CC(C)(C)CC(=O)N1CCn2nnc(COCc3cccnc3)c2C1 | -7.5
COc1ccc(O)c(C2=Nc3ccccc3N=C(c3ccccc3)C2)c1 | 166.9
O=S(=O)(Nc1cc(Sc2ncn[nH]2)c(O)c2ccccc12)c1cccs1 | -98.3*
C=CC(=O)Nc1cccc(Nc2nc(Nc3ccc(Oc4ccnc(C(=O)NC)c4)cc3)ncc2F)c1 | -77.9*
CSCCC(=O)N1CCC(O)(c2ccc3nc(C)ccc3c2)CC1 | -2.7
CCOc1ccccc1NC(=O)C(=O)NCCc1csc(-c2ccc(F)cc2)n1 | -8.2
Cn1ccnc1CN1CCC2(CC1)CN(CCO)c1ccccc12 | -28.5
CCc1ccccc1NC(=O)C(=O)N1CCCn2nc(C(=O)N3CCCC3)cc2C1 | 55.4
c1ccc(Cc2nc(CCc3cn4ccccc4n3)n[nH]2)cc1 | -1.8
Cn1nc(-c2ccc(-c3ccnc(SCc4ccccc4)n3)s2)cc1C(F)(F)F | -97.3*
O=C(Nc1ccc(Cl)cc1)ONC(=O)c1ncc(C(F)(F)F)cc1Cl | 15.2
SMILES | Tgondii IFNg
C=CCCc1n[nH]c(Cc2ccccc2)n1 | -38.7
CNC(=O)c1cc(-c2ccn[nH]2)ccc1Cl | 4.4
Cc1nn(CCO)cc1CN1CCN(S(=O)(=O)c2ccccc2)CC1 | -6.6
COCc1cc(CNC(=O)c2cc3sccc3[nH]2)[nH]n1 | 25.3
Cc1ccc2c(c1)cc(C(=O)NCc1nc(Cc3ccccc3)no1)n2C | -52.6
Cc1ccc(-c2nn3c(=O)c(C)nnc3s2)cc1C | -27.6
CCOC(=O)c1cccc(NC(=O)CN2C(=O)CCc3cc(S(=O)(=O)N4CCCCC4)ccc32)c1 | -33.7
Cc1ncsc1C(=O)N1CCCC1c1cccc(-n2ccnc2C(C)C)n1 (centres undefined) | -13.4
Cc1ccc(NC(=O)CN2C(=O)CCc3cc(S(=O)(=O)N4CCC(C)CC4)ccc32)cc1Cl | -102.6*
CCOc1ccc(S(=O)(=O)N(C)Cc2nc(-c3ccc(C)cc3)oc2C)cc1 | 3.0
O=C(Nc1cnn(-c2ncc(N3CCSCC3)cn2)c1)C1CCCC1 | 47.3
CSc1cccc(NC(=O)N2CCCCC2CCN2CCCC2=O)c1 (centres undefined) | 3.7
O=C(CN1C(=O)CCc2cc(S(=O)(=O)N3CCCC3)ccc21)N1CCN(c2ncccn2)CC1 | 6.9
Cc1c(N(C)C)c(=O)n(-c2ccccc2)n1C | 8.3
Fc1ccc(C2Nc3ccc4ccccc4c3C3=C2CCCC3)cc1 (centres undefined) | -105.4*
O=c1[nH]c2cc(Cl)c(Cl)c([N+](=O)[O-])c2[nH]c1=O | 16.6
CN(C)c1ncnc2c1CCN(C(=O)[C@H]1CCCO1)CC2 | 0.2
CCCNC(=O)c1nc(Nc2ccc(F)cc2)c2ccccc2n1 | -33.0
c1ccc(-c2nc3c(c(N4CC(c5ccccn5)C4)n2)CCC3)cc1 | -1.7
Clc1ccc(-c2nc(N3CCC(N4CCCCC4)CC3)c3ccccc3n2)cc1 | -32.9
Cc1nc(Nc2n[nH]c3c2CN(C(=O)N[C@H](CN(C)C)c2ccccc2)C3(C)C)c2sccc2n1 | -74.9*
O=S(=O)(Oc1ccc(Cl)cc1)c1csc(C(F)(F)F)c1-c1ccccc1 | -26.0
Cc1ccc(NC(=O)CN2CCC3(CC2)N=C(c2cccc(F)c2)C(=O)N3)cc1C | 37.7
CCOC(=O)c1c(NC(=O)c2cc(-c3ccccc3)nc3ccc(C)cc23)sc(C)c1C | 22.3
COCCC(=O)N1CCCc2c(C#N)nn(C)c2C1 | -15.9
O=C(NCc1nc(Cc2cccs2)no1)c1cccc2ccnn12 | -52.8
CC(C)N(Cc1cnn(C)c1)C(=O)COc1cccnc1 | -0.9

Source: PubChem
